Measured values reported in PubChem BioAssay AID977606 (Broad Institute, 2014).
About 430 (29%) of roughly 1,500 compounds were called active. The list is a sample of the results. Potency and affinity values are given separately. A number with no mark means an inactive call. How the calls were made is not given here.

Assay: insulin secretion activators without glucose, dose response, counter-screen for glucose-dependent insulin secretion activators, cell-based, INS-1E, Gaussia luciferase, luminescence, cherry-pick (AID 977606);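 further: 0% = median of neutral control wells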
Settings: INS-1E Gaussia luciferase insulin secretion, no glucose, 100% = twice neutral-control luminescence; series mostly up to 35 µM; activation: at the top concentration

Compared with `CC(=O)c1cccc(NC2c3ncccc3C(=O)N2Cc2ccco2)c1` (stereo not given), `O=c1cc(-c2cccc(Br)c2)nc(-c2ccccc2F)o1` is higher in “activation” value: 5.07% for the first, 18.6% for the second.

Going from `COC(C)(C)c1cc(C(C)(C)C)nc(N)n1` to `COc1ccc(-c2cnc(N)nc2-c2ccc(OC)cc2)cc1`, the “activation” value rises from -4.56% to -4.31%.

Going from `O=C(O)CCN1c2ccccc2Sc2ccccc21` to `Cc1ccc(C(C)C)c(OCCNCCc2ccccc2)c1`, the “activation” value rises from -13.1% to 296%.

First: CC1=NN(C(N)=S)C(=O)C1N=Nc1ccccc1C (stereo not given)
Second: Cc1nn(-c2ccccc2)c2c1C(O)CC(C)(C)C2 (stereo not given)
The “activation” value of the first is lower: -12.7% for the first, 8.92% for the second.

Compared with `COc1cccc(-c2nnn(CC(=O)O)n2)c1`, `COc1cc(/C=N/NC(=O)C(C)n2nnc3ccccc32)ccc1O` (stereo not given) is higher in “activation” value: -2.57% for the first, 20.6% for the second.

Going from `C1CCN(CCCNC2C3CC4CC(C3)CC2C4)C1` (stereo not given) to `CC(C)c1ccc2oc(=O)cc(CN3CCCCC3)c2c1`, the “activation” value falls from 5.94% to 3.9%.

Going from `CC(=O)Nc1nc(CC(C)C)cc(-c2ccco2)c1C#N` to `COc1ccc(C2=NOC(C(=O)NCc3ccccn3)C2)cc1OC` (stereo not given), the “activation” value falls from -11.2% to -18.3%.

Going from `CC(C(=O)N1CCC(C(N)=O)CC1)N(c1ccc(Oc2ccccc2)cc1)S(C)(=O)=O` (stereo not given) to `Cc1ccc(S(=O)(=O)N2CCN(C(=O)COC(=O)c3ccc(O)cc3)CC2)c(C)c1`, the “activation” value falls from 2.24% to -21.2%.

Compared with `COc1ccc(C(=O)NCC(=O)OCC(=O)Nc2ccc(C)c(S(=O)(=O)N(C)C)c2)cc1OC`, `COc1ccc(CCN=C(N)NS(=O)(=O)c2ccc(C)c(C)c2)cc1OC` is lower in “activation” value: 13.4% for the first, 5.18% for the second.

Going from `c1nc(N2CCOCC2)c2c3c(sc2n1)CCCC3` to `CC1=C(C(=O)N2CCOCC2)CC(CC(=O)NCCCN(C)C)C(=O)N1CCCN1CCCC1=O` (stereo not given), the “activation” value falls from 3.5% to 0.538%.

Compared with `N#CC1=C(N)Oc2nc(-c3ccccc3)[nH]c2C1c1cccnc1` (stereo not given), `CCC(=O)Nc1ccc(C(=O)N/N=C/c2cccnc2)cc1` is lower in “activation” value: 6.08% for the first, -9.47% for the second.

Compared with `COc1ccc(N2CCN(S(=O)(=O)c3ccc(-c4cc(C)no4)s3)CC2)cc1`, `Cn1c(=O)c(=O)n(C)c2cc(S(=O)(=O)N3CCN(c4ccc(F)cc4)CC3)ccc21` is lower in “activation” value: -0.25% for the first, -6.48% for the second.

Going from `CC/C(O)=C1\C(=O)CC(c2ccccc2)CC1=NC(C)C` (stereo not given) to `C[C@@H]1CC2=C(C(=O)OC(C)(C)O2)[C@H](c2ccc(Cl)cc2)O1`, the “activation” value rises from -3.66% to 14.6%.

First: CCc1ccc(OCC(=O)NC(=S)Nc2ccc(C)cc2C)c(Br)c1
Second: COc1ccc(CCNC(=O)COC(=O)c2cncc(Br)c2)cc1OC
The “activation” value of the first is higher: -3.07% for the first, -8.17% for the second.

First: CCOC(=O)C1=NN(C(=O)Nc2cccc(C(F)(F)F)c2)C2C(=O)N(c3cccc(C(F)(F)F)c3)C(=O)C12 (stereo not given)
Second: CCOc1ccc(CCNC(=O)COC(=O)c2cccnc2SC)cc1OCC
The “activation” value of the first is lower: -8.05% for the first, 9.47% for the second.
